PPC-1+TRAIL kill – compounds killing PPC-1 cancer cells with TRAIL present, primary screen, TRAIL potentiator project, ATPLite luminescence, uHTS; PPC-1 cells + TRAIL, ATPLite viability luminescence; cell killing (% activity), % at 4 µM or 5 µM; hit rate 0.41% among 220,000; AID 1443, 2008;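 active = cell killing above 50% in the first pass at 4 µM, then a duplicate retest at 5 µM averaging 50% or more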
C8 TRAIL sens – viability loss with TRAIL in NB7+C8 cells, primary screen, TRAIL sensitizer project, cell-based, ATPlite luminescence. hit rate 1% among 360,000. inhibition (viability loss, TRAIL sensitization), % at 10 µM;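 active = compounds causing at least 50% loss of cell viability in the single-dose screen, relative to plate controls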
HIF-2a inh – HIF-2a reporter inhibitors, primary screen, luminescence, 786-0 RCC cells | hit rate 0.72% among 360,000 | 786-0 RCC cells HIF-2a reporter, luciferase luminescence, overnight | inhibition, % at 18.8 µM;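 active = inhibition of the luminescence signal of 40% or more relative to plate controls, in a single-dose primary screen at 18.75 µM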
CF NFkB block – inhibitors of PAF-induced NF-kB signaling, primary screen, cell-based, GFP fluorescence, uHTS; AID 588850, 2011; KKLEB NF-kB-GFP reporter, GFP fluorescence overnight; inhibition, % at 5 µM; hit rate 0.86% among 360,000;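 active = at least 50% inhibition at 5 µM, scaled per plate between neutral and stimulator controls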;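 also: PAF is a Pseudomonas aeruginosa culture filtrate used as stimulus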
hiPSC survival – enhancers of single-cell hiPSC survival, primary screen, ATPlite luminescence | survival enhancement, % at 20 µM | 100% = ROCK inhibitor wells, 0% = DMSO | hit rate 0.044% among 360,000; in the data active = survival enhancement above about 18%;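 also: cells exposed to compounds for 16 hours before the ATP read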
KKLEB cytotox – cytotoxicity in KKLEB CF airway cells, primary screen, cytotoxicity control for CF NF-kB inhibitor project, cell-based, uHTS, fluorescence assay plates | KKLEB CF airway cells viability, ATPlite luminescence, overnight; hits give low values; cells stimulated with P. aeruginosa culture filtrate | activity change (cytotoxicity), % at 5 µM | hit rate 0.36% among 360,000;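 active = corrected activity change at or below -50% at 5 µM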
PPC1 cytotox – cytotoxicity in PPC-1 cells, confirmation, cytotoxicity control for TRAIL apoptosis potentiator project, cell-based, ATP content luminescence | shares compounds with PPC-1+TRAIL kill | PPC-1 viability, ATPlite luminescence, overnight | cytotoxicity, % at 5 µM | hit rate 50% among 1,200;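 active = reconfirmed compounds whose average cytotoxicity reaches 50% or more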
Hits are given with their value; n = inactive; x = not tested or not shown. Compounds with a hit are over-represented: about 2.2% of the library has one in this group of screens.

SMILES | PPC-1+TRAIL kill | C8 TRAIL sens | HIF-2a inh | CF NFkB block | hiPSC survival | KKLEB cytotox | PPC1 cytotox
CCCNC(=O)C(Cc1ccc(Cl)cc1)NC(=O)c1ccc(-c2ccccc2)cc1 (configuration not stated) | x | n | n | n | n | n | x
NC(=O)c1ccccc1N/C=C/C(=O)c1ccc(F)cc1 | 63 | 71 | n | n | n | n | 58
CC(=O)Nc1ccc(C(=O)Nc2ccc3c(c2)OCCO3)cc1 | x | n | n | n | n | n | x
CC(NC(=O)C1CCCN1S(=O)(=O)c1ccc2c(c1)n(C)c(=O)c(=O)n2C)c1ccccc1 (configuration not stated) | n | n | n | n | n | n | x
Cc1ccc(NC(=O)Cc2cn3ccsc3n2)nc1 | n | n | n | n | n | n | n
C=C1CCC[C@]2(C)C[C@H]3OC(=O)C(CNC(C)CC)[C@H]3CC12 (some centres not stated) | x | n | n | n | n | n | x
O=C(/C=C/Nc1ccc(F)c(F)c1)c1ccc(Br)cc1 | n | n | n | n | n | n | x
O=C(N/N=C/c1ccc2c(c1)OCO2)c1ccccn1 | 58 | 73 | n | n | n | n | 60
CCOc1ccc(NC(=O)c2ccc(N)cc2)cc1 | n | n | n | n | n | n | n
O=c1[nH]c(=S)[nH]c2c1C(c1ccc(F)cc1)OC(CCc1ccccc1)C2 (configuration not stated) | x | n | n | x | n | x | x
O=C(OCc1c(-c2ccccc2)ncc2ccccc12)c1cccc(Br)c1 | x | n | n | n | n | n | x
O=C(CCn1c(=O)oc2cc(Cl)ccc21)Nc1ccc(O)cc1 | x | n | n | n | n | n | x
CCCCCCCn1c2c(c(=N)c3c1CCC3)CCCC2 | n | n | n | n | n | n | n
CCCCCCn1c2c(c(=N)c3c1CCC3)CCC2 | n | n | n | n | n | n | n
COc1ccc(CNc2ncc(-c3cccc([N+](=O)[O-])c3)n2C)c(OC)c1OC | x | n | n | n | n | n | x
CC(=O)Nc1ccc(NC(=O)Cn2cc3c(n2)CCCC3)cc1 | n | n | n | n | n | n | n
Cc1ccc(-n2[nH]c(=O)c(-c3ccccn3)c2C)cc1 | n | 61 | 73 | n | n | n | 51
Cc1ccc(C(=O)Nc2nccc(-c3cccs3)n2)cc1 | n | n | n | n | n | n | x
Cc1cc(-n2c(C)cc(C(=O)CSc3nnc4sc5ccccc5n34)c2C)no1 | n | n | n | n | n | n | x
O=C(Nc1ccccc1)c1ccccc1NS(=O)(=O)c1ccc(Cl)s1 | n | n | n | n | n | n | x
CC(Oc1ccccc1Cl)C(=O)Nc1ccccc1C(=O)N1CCOCC1 (configuration not stated) | x | n | n | n | n | n | x
CCc1cccc(N(CC(=O)NC2CCCCC2)C(=O)c2csnn2)c1 | x | n | n | n | n | n | x
O=C(C(=O)N1CCCN(Cc2ccc(F)cc2)CC1)c1ccccc1 | x | n | n | x | x | x | x
CN1CCN(CCCNC(=O)c2nnc(Cc3c(F)cccc3Cl)o2)CC1 | n | n | n | n | n | n | n
N/C(=N\OC(=O)c1ccc2c(c1)OCO2)c1cccnc1 | 74 | 82 | n | n | n | n | 74
SMILES | PPC-1+TRAIL kill | C8 TRAIL sens | HIF-2a inh | CF NFkB block | hiPSC survival | KKLEB cytotox | PPC1 cytotox
COc1cc(N/N=C/c2ccc(N(C)C)cc2)ncn1 | 69 | 77 | n | n | n | n | 69
CC(=O)Nc1ccc(OCC(=O)c2cc(C)ccc2C)cc1 | n | n | n | n | n | n | x
Clc1ccc(/C=C/c2nc3ccccc3[nH]2)c(Cl)c1 | 94 | 87 | n | n | n | -76 | 95
c1ccc(-n2ncc3c(N4CCCCC4)ncnc32)cc1 | 80 | 86 | n | n | n | n | 79
COc1ccccc1C(=O)NCC(=O)N/N=C/c1cc(Br)ccc1OC(=O)/C=C\c1ccco1 | n | n | n | n | n | n | x
CC(=O)Cc1cc(O)c2ccccc2c1OC(=O)c1ccccc1 | n | n | n | n | n | n | n
COc1cc(/C=N/Nc2nncn2/N=C/c2ccc(O)c(OC)c2)ccc1O | 83 | 75 | n | n | n | n | 83
O=C(O)c1ccccc1NC(=O)C1CCCO1 (configuration not stated) | n | n | n | n | n | n | n
CC(C)C(=O)N1CCCC1(C)C(=O)Nc1ccc(-n2cncn2)cc1 (configuration not stated) | x | n | n | n | n | n | x
COC(=O)[C@@H]1[C@H](CCc2ccccc2)NC(=O)N(Cc2ccccc2)[C@@H]1C | x | n | n | n | n | n | x
CCOc1ncccc1C(=O)N1CCN(S(=O)(=O)c2ccc3c(c2)OCCO3)CC1 | x | n | n | n | n | n | x
O=C(N/N=C/c1cccc([N+](=O)[O-])c1)c1ccc2c(c1)OCCO2 | 68 | 68 | n | n | n | n | 68
Cc1ccc(C(=O)Nc2ncc3c(Cl)cccc3n2)cc1 | 74 | 83 | n | n | n | n | 67
CC(C)(C)C(=O)Nc1ccc(N=Nc2ccccc2)cc1 | 62 | 82 | n | n | n | n | 68
NC(=O)c1ccccc1N/C=C/C(=O)c1ccc(Cl)cc1Cl | 81 | 90 | n | n | n | -65 | 81
C/C=C\C(=O)Nc1cccc(C2=NOC3(C2)C[C@H](C(N)=O)N(C(=O)[C@H]2CCC(=O)N2)C3)c1 (some centres not stated) | n | x | x | x | x | x | x
CC1CC(=O)Nc2ccccc2N1C(=O)Nc1ccc(F)cc1 (configuration not stated) | n | n | n | n | n | n | n
CCC1CCc2c(sc(NC(=O)CSc3nc(-c4ccco4)cc(C(F)(F)F)n3)c2C#N)C1 (configuration not stated) | n | n | n | n | n | n | n
Cn1nnnc1SCc1csc(Nc2ccccc2)n1 | n | n | n | n | n | n | x
COc1ccc(C(=O)Nc2ccccc2C(=O)N/N=C/c2ccccn2)cc1OC | 75 | 85 | n | n | n | n | 75
CC(C)c1ccc(/C=N/NC(=O)c2ccccn2)cc1 | 69 | 81 | n | n | n | n | 66
CC1CCCN(c2ncnc3c2cnn3-c2ccccc2)C1 (configuration not stated) | 78 | 86 | n | n | n | -54 | 78
CCn1c(/C=C/c2cc[n+](C)cc2)nc2ccccc21 | x | n | n | n | n | n | x
CC(=O)Nc1ccc(S(=O)(=O)NC2(C(F)(F)F)C(=O)Nc3c2c(=O)n(C)c(=O)n3C)cc1 (configuration not stated) | n | n | n | n | n | n | n
COc1ccccc1NC(=S)N1CCN(c2ccccc2F)CC1 | x | n | n | n | n | n | x
